PubChem BioAssay
Values joined by “and” are separate entries in the source; they are usually repeats but may differ in a detail not shown here. Equal entries are not always repeated. Records with an inconclusive call do not appear. Active and inactive are the calls of the source. Unless noted, no stated cut-off is given here; in the data, active means fluorescence slope change above about 50%; inconclusive means mostly about 31% to 49%; inactive means weaker than that.

Legend:
[1] = reducers of polyQ inclusions in PC12 cells, cell-based, NGF-treated PC12, GFPQ80 (AID 1614); details: PC12 NGF-treated GFP-polyQ80 inclusion reduction;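 further: lower means fewer inclusions and 0 means no inclusions at all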
[2] = Cy5 fluorescence interference with SSB-bound oligo, artefact control for HCV NS3 helicase inhibitor project, biochemical, NIH Clinical Collection, E. coli SSB (AID 743268; call rule not given here)
[3] = tested on: Hepatitis C virus NS3 helicase; experiment: HCV NS3 helicase inhibitors, primary screen, biochemical, fluorescence polarization, NIH Clinical Collection (AID 743270; call rule not given here); details: NS3 helicase binding to Cy5-dT15 DNA, stronger effect = higher value, concentration not given here
[4] = molecular target: Single-stranded DNA-binding protein (Escherichia coli (strain K12)) (UniProt P0AGE0); experiment: E. coli SSB displacement from DNA, counter-screen for HCV NS3 helicase inhibitor project, biochemical, fluorescence polarization, NIH Clinical Collection (AID 743271; in the data active means inhibition above about 28%); details: stronger effect = higher value, concentration not given here
[5] = fluorescence interference in NS3h assay format, artefact control for HCV NS3 helicase inhibitor project, biochemical, NIH Clinical Collection (AID 743272; call rule not given here;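 further: HCV NS3 helicase with a Cy5 labelled single stranded DNA probe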); details: fluorescence interference counterscreen, stronger effect = lower value
[6] = modulation of C. elegans fzo-1 (AID 1259413; call rule not given here;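 further: fzo-1 mutant C. elegans worms in liquid wells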); details: C. elegans fzo-1 modulator screen, mean read-out; stronger effect = higher value
[7] = growth inhibition of DIPG glioma cells, dose response, cell-based, SU-DIPG-XVII, MIPE5.0, CellTiter-Glo, qHTS (AID 1347060; cut-off not given, nearly all actives have AC50 up to about 26 µM;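 on AC50: cells exposed to compound for 48 hours before viability readout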); details: SU-DIPG-XVII viability, CellTiter-Glo ATP luminescence
[8] = growth inhibition of DIPG glioma cells, dose response, cell-based, SU-DIPG-XIII, MIPE4.0, CellTiter-Glo, qHTS (AID 1347061; cut-off not given, nearly all actives have AC50 up to about 37 µM;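 further: cells exposed to compound for 48 hours before readout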); details: SU-DIPG-XIII viability, CellTiter-Glo ATP luminescence
[9] = SU-DIPG-VI glioma cell viability, MIPE4.0 library, CellTiter-Glo luminescence, qHTS (AID 1347066; cut-off not given, nearly all actives have AC50 up to about 30 µM;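 further: cells exposed to compound for 48 hours before readout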); details: CellTiter-Glo ATP luminescence
[10] = JHH-DIPG-1 glioma cell viability, MIPE5.0 library, CellTiter-Glo luminescence, qHTS (AID 1347067; cut-off not given, nearly all actives have AC50 up to about 26 µM;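 further: cells exposed to compound for 48 hours before readout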); details: JHH-DIPG-1 glioma viability, CellTiter-Glo ATP luminescence
[11] = SU-DIPG-XXV glioma cell viability, MIPE5.0 library, qHTS (AID 1347068; cut-off not given, nearly all actives have IC50 up to about 30 µM)
[12] = LFS_MB_P medulloblastoma growth inhibition, cell-based, chromothripsis tumors, cisplatin or BGB combos (AID 1671449; in the data active means inhibition above about 80%;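 further: cells exposed for 96 hours; 0% = vehicle DMSO and 100% = killing by high DMSO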); details: LFS_MB_P medulloblastoma cells
[13] = HDN33 neuroblastoma growth inhibition, cell-based, chromothripsis tumors, cisplatin or BGB combos (AID 1671450; in the data active means inhibition above about 80%;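 further: cells exposed to compound for four days; 0% = vehicle DMSO and 100% = cell killing by high DMSO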); details: HDN33 neuroblastoma cells, stronger effect = higher value
[14] = HTB85 osteosarcoma cell growth inhibition, synergistic combos for chromothripsis tumors, BGB or cisplatin IC20 combos (AID 1671453; in the data active means inhibition above about 80%;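 further: cells exposed for 96 hours before readout; 0% = vehicle DMSO and 100% = high DMSO killing control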); details: HTB85 osteosarcoma cells, drug combinations, stronger effect = higher value
F380Y/beta1 = experiment: modulators of BK channel variants, profiling panel, selectivity assay, cell-based, U2OS BacMam, thallium flux, beta subunits (AID 1259406;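 active means thallium flux through the channel raised or lowered by more than 3 SD from vehicle-only wells, actives on both sides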;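 further: initial slope of Thallos dye fluorescence rise after thallium is added; log ratio against the mean of 0.3% DMSO vehicle wells on the same plate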); details: at 30 µM
F380Y/beta4 = experiment: as above; details: at 30 µM
R275C/beta4 = experiment: as above; details: at 30 µM
R275C/Slo1WT/beta2 = experiment: as above; details: at 30 µM
[15] = molecular target: ATP-dependent translocase ABCB1 (Homo sapiens) (UniProt P08183); experiment: MDR1 (ABCB1) efflux transporter inhibition, cell-based (AID 377); details: MDR1-expressing cells, fluorescent substrate accumulation slope; stronger effect = higher value; concentration not given here
[16] = viability loss in pontine glioma line – cell-based, SU-DIPG-XXV, MIPE5.0, CellTiter-Glo, qHTS, dose response (AID 1347065; cut-off not given, nearly all actives have AC50 up to about 26 µM;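 further: cells exposed to compound for 48 hours before ATP readout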); details: CellTiter-Glo ATP luminescence

ATP-dependent translocase ABCB1 (Homo sapiens), sequence (P08183 whole entry, looked up): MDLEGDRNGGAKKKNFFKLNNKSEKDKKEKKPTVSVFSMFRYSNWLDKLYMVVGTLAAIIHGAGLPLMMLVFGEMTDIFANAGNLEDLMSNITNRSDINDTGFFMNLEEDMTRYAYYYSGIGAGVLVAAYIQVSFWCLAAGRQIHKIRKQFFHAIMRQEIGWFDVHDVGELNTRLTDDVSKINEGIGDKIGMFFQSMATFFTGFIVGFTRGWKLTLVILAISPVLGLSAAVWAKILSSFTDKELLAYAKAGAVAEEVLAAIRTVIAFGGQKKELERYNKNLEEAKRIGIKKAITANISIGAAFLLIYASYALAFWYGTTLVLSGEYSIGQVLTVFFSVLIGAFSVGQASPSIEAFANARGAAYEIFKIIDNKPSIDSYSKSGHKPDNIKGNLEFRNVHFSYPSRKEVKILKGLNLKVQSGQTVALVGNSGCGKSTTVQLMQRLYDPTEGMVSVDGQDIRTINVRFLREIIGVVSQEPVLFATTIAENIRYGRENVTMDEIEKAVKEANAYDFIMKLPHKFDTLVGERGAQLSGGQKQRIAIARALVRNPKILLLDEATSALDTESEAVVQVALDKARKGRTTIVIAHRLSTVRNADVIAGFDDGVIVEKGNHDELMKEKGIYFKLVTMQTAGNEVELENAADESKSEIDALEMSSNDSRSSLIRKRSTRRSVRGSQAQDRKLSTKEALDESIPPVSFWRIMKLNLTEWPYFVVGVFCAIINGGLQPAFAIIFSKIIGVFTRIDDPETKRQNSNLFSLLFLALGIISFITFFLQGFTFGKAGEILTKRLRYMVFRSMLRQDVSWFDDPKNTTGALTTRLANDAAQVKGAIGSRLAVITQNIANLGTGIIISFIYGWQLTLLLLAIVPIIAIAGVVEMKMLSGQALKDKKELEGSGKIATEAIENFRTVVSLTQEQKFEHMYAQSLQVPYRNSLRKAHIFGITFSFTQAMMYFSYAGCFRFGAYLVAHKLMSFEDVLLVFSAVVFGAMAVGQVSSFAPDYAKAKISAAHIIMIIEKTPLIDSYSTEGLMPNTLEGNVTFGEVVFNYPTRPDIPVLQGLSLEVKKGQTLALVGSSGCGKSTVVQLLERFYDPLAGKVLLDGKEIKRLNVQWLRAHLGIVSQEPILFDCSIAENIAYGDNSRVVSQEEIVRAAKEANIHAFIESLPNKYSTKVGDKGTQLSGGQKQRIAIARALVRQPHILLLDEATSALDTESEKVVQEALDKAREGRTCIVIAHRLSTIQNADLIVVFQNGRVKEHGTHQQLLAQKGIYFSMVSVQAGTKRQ

SMILES: O=P1(N(CCCl)CCCl)NCCCO1 (centres undefined)
- inclusion score [1]: 2
- fluorescence ratio [2]: 1.07 (inactive)
- inhibition [3]: -4.09% (inactive)
- inhibition [4]: 1.05% (inactive)
- fluorescence ratio [5]: 0.99 (inactive)
- mean signal [6]: 262 (inactive)
- outcome [7]: inactive
- outcome [8]: inactive
- outcome [9]: inactive
- outcome [10]: inactive
- outcome [11]: inactive
- inhibition ([12]; at 0.5 µM, stronger effect = higher value): -6.53% (inactive) and -7.84% (inactive)
- inhibition ([12]; measured here: combination with BGB IC20, at 0.005 µM): 2.32% and -13.2%
- inhibition ([12]; measured here: combination with BGB IC40, at 0.005 µM): -6.39% and -22.4%
- inhibition ([12]; measured here: combination with BGB IC40, at 0.05 µM): -5.95% and 13%
- inhibition ([12]; measured here: combination with cisplatin, at 0.5 µM, stronger effect = higher value): -9.48% and -17.9%
- inhibition ([12]; measured here: combination with cisplatin, at 5 µM, stronger effect = higher value): -25.8% and -37.1%
- inhibition ([13]; BGB combo, at 5 µM): -38.1% and 11.3%
- inhibition ([13]; at 0.5 µM): -28.6% (inactive) and -1.03% (inactive)
- inhibition ([13]; cisplatin combo, at 5 µM): -13.9% and -0.927%
- inhibition ([13]; measured here: with BGB IC20 combination, at 0.5 µM): -28.4% and 3.51%
- inhibition ([13]; measured here: with cisplatin IC20 combination, at 0.5 µM): -36.3% and 6%
- inhibition ([13]; single agent, at 5 µM): -28.1% and -8.82%
- inhibition ([14]; at 0.5 µM): -15.6% (inactive) and -16.2% (inactive)
- inhibition ([14]; measured here: with BGB IC20, at 0.5 µM): -17.1% and -31%
- inhibition ([14]; measured here: with BGB IC20, at 5 µM): -9.3% and -18.7%
- inhibition ([14]; measured here: with cisplatin IC20, at 0.5 µM): -29.3% and -21%
- inhibition ([14]; measured here: with cisplatin IC20, at 5 µM): -39.9% and -19.6%
- inhibition ([14]; single agent, at 5 µM): 0.113% and -3.32%
- log fold change Tl+ flux (F380Y/beta1): -0.00569 (inactive)
- log fold change Tl+ flux (F380Y/beta4): -0.0197 (inactive)
- log fold change Tl+ flux (R275C/beta4): 0.0832 (inactive)
- log fold change Tl+ flux (R275C/Slo1WT/beta2): 0.011 (inactive)

SMILES: NCCc1ccc(O)cc1
- inclusion score [1]: 2

SMILES: COc1ccc(Cc2nccc3cc(OC)c(OC)cc23)cc1OC
- fluorescence slope change [15]: 84.8% (active)
- inclusion score [1]: 2

SMILES: CC(C)(C)NCC(O)c1cc(Cl)c(N)c(Cl)c1 (centres undefined)
- fluorescence slope change [15]: -2.7% (inactive)
- inclusion score [1]: 2

SMILES: CCC1(CC)C(=O)C=CNC1=O
- fluorescence slope change [15]: 54.5% (active)
- inclusion score [1]: 2

SMILES: Clc1ccc(C(OCCN2CCCCC2)c2ccccc2)cc1 (centres undefined)
- fluorescence slope change [15]: 54.5% (active)

SMILES: Oc1ccc(Cl)cc1
- inclusion score [1]: 2

SMILES: N[C@@H]1C[C@H]1c1ccccc1
- outcome [7]: inactive
- outcome [8]: inactive
- outcome [16]: inactive
- outcome [9]: inactive
- outcome [10]: inactive
- outcome [11]: inactive

SMILES: NC(=O)CN1CCCC1=O
- fluorescence slope change [15]: 61.1% (active)
- inclusion score [1]: 2

SMILES: C[C@@H]1O[C@@H](O[C@H]2C[C@@H](O)[C@]3(CO)[C@H]4[C@H](O)C[C@]5(C)[C@@H](C6=CC(=O)OC6)CC[C@]5(O)[C@@H]4CC[C@]3(O)C2)[C@H](O)[C@H](O)[C@H]1O
- AC50 [7]: 52.5 nM (active)
- AC50 [8]: 13.2 nM (active)
- AC50 [16]: 93.4 nM (active)
- AC50 [9]: 29.6 nM (active)
- AC50 [10]: 18.6 nM (active)

SMILES: CNC(C)(C)Cc1ccccc1
- fluorescence slope change [15]: 29.7% (inactive)
- inclusion score [1]: 2

SMILES: Cc1cccc(C)c1NC1=NCCCS1
- fluorescence slope change [15]: 18% (inactive)
- inclusion score [1]: 2

SMILES: O=[N+]([O-])O[C@H]1CO[C@H]2[C@@H]1OC[C@H]2O[N+](=O)[O-]
- fluorescence slope change [15]: -12.8% (inactive)
- inclusion score [1]: 1

SMILES: CC(C)[N+](C)(CCC(C(N)=O)(c1ccccc1)c1ccccc1)C(C)C
- inclusion score [1]: 1.5

SMILES: COc1c2c(cc3c1OCO3)CCN(C)C2
- fluorescence slope change [15]: 4% (inactive)

SMILES: NC(=O)c1cc([N+](=O)[O-])cc([N+](=O)[O-])c1
- inclusion score [1]: 2

SMILES: NCC(CC(=O)O)c1ccc(Cl)cc1 (centres undefined)
- fluorescence slope change [15]: 76.7% (active)
- inclusion score [1]: 2

SMILES: Clc1ccc(CSC(Cn2ccnc2)c2ccc(Cl)cc2Cl)cc1 (centres undefined)
- fluorescence slope change [15]: 21.9% (inactive)

SMILES: CC(=O)Nc1cc([As](=O)(O)O)ccc1O
- inclusion score [1]: 2

SMILES: C[C@H]1C(=O)O[C@@H]2CCN3CC=C(COC(=O)[C@](C)(O)[C@]1(C)O)[C@H]23
- fluorescence slope change [15]: 24.9% (inactive)
- inclusion score [1]: 2

SMILES: C[C@@H]1CC[C@H]2[C@@H](C)C(=O)O[C@@H]3O[C@@]4(C)CC[C@@H]1[C@]32OO4
- outcome [7]: inactive
- outcome [8]: inactive
- outcome [16]: inactive
- outcome [9]: inactive
- outcome [10]: inactive
- outcome [11]: inactive

SMILES: O=c1oc2ccccc2c(O)c1Cc1c(O)c2ccccc2oc1=O
- fluorescence slope change [15]: -7.2% (inactive)
- inclusion score [1]: 1

SMILES: Cc1cc(O)ccc1Cl
- inclusion score [1]: 2

SMILES: CN1CCN(C(=O)O[C@H]2c3nccnc3C(=O)N2c2ccc(Cl)cn2)CC1
- fluorescence ratio [2]: 1 (inactive)
- inhibition [3]: -4.09% (inactive)
- inhibition [4]: -4.29% (inactive)
- fluorescence ratio [5]: 1.03 (inactive)
- mean signal [6]: 290 (active)
- outcome [8]: inactive
- outcome [9]: inactive
- log fold change Tl+ flux (F380Y/beta1): -0.0113 (inactive)
- log fold change Tl+ flux (F380Y/beta4): -0.00667 (inactive)
- log fold change Tl+ flux (R275C/beta4): 0.00608 (inactive)
- log fold change Tl+ flux (R275C/Slo1WT/beta2): -0.0138 (inactive)

SMILES: CCC(COC(=O)c1cc(OC)c(OC)c(OC)c1)(c1ccccc1)N(C)C (centres undefined)
- fluorescence ratio [2]: 0.98 (inactive)
- inhibition [3]: -1.19% (inactive)
- inhibition [4]: -0.87% (inactive)
- fluorescence ratio [5]: 0.98 (inactive)
- mean signal [6]: 257 (inactive)
- log fold change Tl+ flux (F380Y/beta1): -0.135 (active)
- log fold change Tl+ flux (F380Y/beta4): -0.301 (active)
- log fold change Tl+ flux (R275C/beta4): -0.198 (active)
- log fold change Tl+ flux (R275C/Slo1WT/beta2): -0.104 (active)
